± gives the standard deviation of the averaged measurements. The full ranking holds about 25,000 sequences; the median of “ln(normalized median fluorescence intensity)” is about 10, and the highest 2% start at about 12. This is one part of a sample in which the highest values are shown more often than they occur.

This is an account of results in the supplement of paper PMC11417369.

This assay relates to PfAP2-G AP2 domain (GST-tagged). As to the kind of experiment: gcPBM binding intensity (ln(normalized median fluorescence intensity)); higher = stronger DNA binding. An outline of the steps: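 An Agilent 4 × 180k array of primer-extended double-stranded 36-bp intergenic genomic probes, with negative controls, was incubated for 1 h with GST-tagged P. falciparum DNA-binding domains expressed in E. coli. Alexa488 anti-GST antibody detected bound protein, scanned at 488 nm. Binding intensity is the highest Masliner-normalised natural-log median intensity across replicate spots of either probe orientation.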
In the case of “AAAAAAAAAGGTACTACACACTATTCTCAATAGAAA [CACACA_site6193]”, the “gcPBM binding intensity (ln)” value was 11.1 ± 0.86.

For “ATATAGTAAATTGGTAGTACATAAAATGATTTTATG [XGTACX_site4143]”, the “gcPBM binding intensity (ln)” value worked out at 11.6 ± 0.95.

As for “TATATATATATTATATGTACACAAGGAAATATGCAT [XGTACX_site5637]”, the “gcPBM binding intensity (ln)” value was 11.5 ± 0.75.

For the sequence “TATATATATATCAAGTGTACTTGTGTTTGTAATATT [XGTACX_site8854]”, the “gcPBM binding intensity (ln)” value is 11.4 ± 1.

On to “ATTTAAGTAGTACATACACACACATATACAAAAAGA [CACACA_site9317]”, for which the “gcPBM binding intensity (ln)” value is 11.7 ± 1.3.

Turning to “CCATATGATATATATTGTACATTATATATTATTTCT [XGTACX_site1697]”, the “gcPBM binding intensity (ln)” value amounted to 10.7 ± 0.45.

As for “AAAAAATATTTTTACAGTACATATATATAAAATGTT [XGTACX_site3215]”, the “gcPBM binding intensity (ln)” value worked out at 10.9 ± 0.58.

As for “ACAAGATGATGGAAATGTACATAAAAAGAATCATAT [XGTACX_site8682]”, the “gcPBM binding intensity (ln)” value was 11.2 ± 0.63.

Regarding “TACATACACAGACACACACACATATATATATATATA [CACACA_site3557]”, the “gcPBM binding intensity (ln)” value was 10.2 ± 0.38.

As to “TATTCAAAGAAAAACTGTACGTGTAGCAAACGTCAT [XGTACX_site7713]”, the “gcPBM binding intensity (ln)” value amounted to 11.5 ± 0.83.

For “AAAAAAAAATGTCATGGTACACAATTTTTTCTTTTT [XGTACX_site4505]”, the “gcPBM binding intensity (ln)” value came to 11 ± 0.56.

For “ATATATGACAAATGTAGTACAAATTATTGTATCATA [XGTACX_site3675]”, the “gcPBM binding intensity (ln)” value was determined as 11.4 ± 0.76.

“ATAATCCTTGGACACACACACACACTAGTAAATAAA [CACACA_site4423]”: the “gcPBM binding intensity (ln)” value is 10.9 ± 0.57.

For the sequence “ATGGACAAGTTAAACGCACACAAATATATACACCCA [CACACA_site8478]”, the “gcPBM binding intensity (ln)” value was determined as 10.6 ± 0.39.

As to “TGTTTACACTTTTTTTGTACACATAATTTTATTTGA [XGTACX_site3760]”, the “gcPBM binding intensity (ln)” value is 11.3 ± 0.81.

Take “ATATGTACAAATTATACACACATGTACAATTATATA [CACACA_site1253]”: the “gcPBM binding intensity (ln)” value amounted to 11.3 ± 0.79.

For “ATAATATGAAGAAGCACACTCAATTAAATACAGATA [CACACA_site4690]”, the “gcPBM binding intensity (ln)” value came out at 9.97 ± 0.071.

Take “ACATATTTTATTTTTTGTACACATATATTATTTTTT [XGTACX_site6528]”: the “gcPBM binding intensity (ln)” value turned out to be 11.3 ± 0.66.

Regarding “AAAAATAAAATAAAATAAAATAAAAATAAAGAAAAA [CACACA_negctrl_site808]”, the “gcPBM binding intensity (ln)” value is 9.39 ± 0.16.

For “TCTTTTGCCCAAAAAGGTACACACCACAATTTAAAT [XGTACX_site1482]”, the “gcPBM binding intensity (ln)” value came out at 11.4 ± 0.88.

In the case of “TATATTTATTCCTGTTGTACTTTATATTATTTTTTT [XGTACX_site1415]”, the “gcPBM binding intensity (ln)” value is 11.3 ± 0.6.

With “CAACATATGCATATGTGTACATATTTTATTTTCAAC [XGTACX_site2237]”, the “gcPBM binding intensity (ln)” value came to 11.7 ± 1.1.

For the sequence “TTTTTATTTTTTAGTAGTACACACTTTTTGAACCTT [XGTACX_site1091]”, the “gcPBM binding intensity (ln)” value stood at 11.6 ± 0.97.

For “TATATTTATTTATTCTGTACTGAAGACAGTTATGTA [XGTACX_site8857]”, the “gcPBM binding intensity (ln)” value is 10.8 ± 0.58.

Take “CAGGGCAGGGGGAAGGGTACACATAAAAGAAAATAA [XGTACX_site172]”: the “gcPBM binding intensity (ln)” value came to 11.7 ± 1.1.

Take “TATTTTGTTCTTTCCACACACAAATACATATATTGT [CACACA_site4071]”: the “gcPBM binding intensity (ln)” value was 10.3 ± 0.24.

Regarding “TTAATGAAATATTATACACACAAAAAAATAATTTTA [CACACA_site4231]”, the “gcPBM binding intensity (ln)” value turned out to be 9.915 ± 0.092.

Regarding “TTTGCCCAAAAAGGTACACACCACAATGTACATAAA [CACACA_site4599]”, the “gcPBM binding intensity (ln)” value was determined as 11.9 ± 1.1.

In the case of “TAATATGAAATGTGTACACACGCACCCACAAAAAAA [CACACA_site8949]”, the “gcPBM binding intensity (ln)” value was 11.8 ± 0.93.

In the case of “TTCTTATTTTATATTTCACACATTTTTACTATACTT [CACACA_site5817]”, the “gcPBM binding intensity (ln)” value is 10.08 ± 0.071.

In the case of “AATTTGTTATGTATATGTACATAAATAGATATATGA [XGTACX_site3930]”, the “gcPBM binding intensity (ln)” value turned out to be 11.2 ± 0.7.

“ATTTTTGTAATTATTTGTACACATTTATTTATGTGT [XGTACX_site1864]”: the “gcPBM binding intensity (ln)” value came out at 11.5 ± 0.73.

Turning to “TAATGACAATAAAAATAAATAAATAAAAAAAAAAAA [TGCATGCA_negctrl_site321]”, the “gcPBM binding intensity (ln)” value amounted to 9.51 ± 0.59.

As for “AATAACAATTATAAAAGTACAGATTTTTATTTCTAA [XGTACX_site5746]”, the “gcPBM binding intensity (ln)” value came to 11.1 ± 0.79.

On to “ATATTTATATTTATGTGTACATATGAAATAATTATT [XGTACX_site7765]”, for which the “gcPBM binding intensity (ln)” value stood at 11.5 ± 0.72.

As for “CTTATTTCCTTTTGTAGTACCTTATAATATATATAA [XGTACX_site8873]”, the “gcPBM binding intensity (ln)” value worked out at 11.3 ± 0.69.

For the sequence “AATGTACAAATACGTACACACATATATATATATATA [CACACA_site1542]”, the “gcPBM binding intensity (ln)” value was found to be 11.6 ± 0.93.

With “ATATAATATTTATATGTACACACCTTAATCCTTAAA [CACACA_site3555]”, the “gcPBM binding intensity (ln)” value turned out to be 11.3 ± 0.81.

For the sequence “TTTTTAATATATAAAGATAATAATAAATAAAATTCA [CACACA_negctrl_site657]”, the “gcPBM binding intensity (ln)” value came to 9.46 ± 0.12.

As to “TCCTAATGCTACCACACACACAAAAACAAATAATAA [CACACA_site2610]”, the “gcPBM binding intensity (ln)” value amounted to 10.5 ± 0.57.

Turning to “TCAAAGGAATTTTTATGTACATATAAACTTTATTCT [XGTACX_site3432]”, the “gcPBM binding intensity (ln)” value came out at 11.2 ± 0.76.

For the sequence “AAAAAGAAAAAAGAAAGTACAAATATACACATTTTT [XGTACX_site3343]”, the “gcPBM binding intensity (ln)” value was determined as 10.9 ± 0.54.

Consider “ATGTATATATTTTTATGTACATATTTTTAATTTATA [XGTACX_site2982]”, for which the “gcPBM binding intensity (ln)” value was 11.4 ± 0.87.

Regarding “AATAATTATAAAAAATGTACAAAAAAAAAAAAAAAA [XGTACX_site3681]”, the “gcPBM binding intensity (ln)” value amounted to 10.5 ± 0.83.
